We go through 37 molecules from article PMC5540273 (PLoS ONE, 2017).
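Also: KINOMEscan kinase panel screen.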

One assay concerns T1, MST2.
T1 construct: gene STK3
The note with it: concentration: 1 μM,replicates: in singlicate; n = 1.
As to `C[C@@H](Oc1cc(-n2cnc3cc(-c4ccncc4)ccc32)sc1C(N)=O)c1ccccc1Cl` [GSK479719], the “%Inh” value was found to be 70%.

As for `COc1cc2c(Nc3ccc(NC(=O)c4ccccc4)cc3)ncnc2cc1OCCCN1CCOCC1` [GSK301329], the “%Inh” value was determined as 0%.

For `Cc1cccc(-c2nc(Nc3ccncc3)c3sccc3n2)n1` [GW869641], the “%Inh” value is 17%.

With `Cl.Cl.NC[C@H](CC1CCCCC1)NC(=O)c1ccc(-c2ccnc3[nH]ccc23)s1` [GSK1581428], the “%Inh” value was determined as 0%.

`Cc1ccc(Nc2ccnc(Nc3ccc4c(c3)CS(=O)(=O)C4)n2)cc1O.Cl` [GW579362]: the “%Inh” value is 60%.

With `CCOC(=O)N1CCC(n2cnc(-c3ccc(F)cc3)c2-c2ccnc(N)n2)CC1` [SB-219952], the “%Inh” value came out at 0%.

In the case of `CS(=O)(=O)c1cccc(CNc2nc(Nc3ccc4c(c3)[C@@H]3C[C@@H]4CNC3=O)ncc2C(F)(F)F)c1`, the “%Inh” value is listed as 18%.

For `O=C(Nc1ccc(Oc2ccc3nc(NC(=O)C4CC4)cn3n2)c(F)c1)c1cccn(-c2ccccc2)c1=O`, the “%Inh” value was found to be 0%.

For the molecule `Cc1ccc(C(=O)Nc2ccc(Oc3ccc4nc(NC(=O)C5CC5)cn4c3)c(F)c2)c(=O)n1-c1ccccc1`, the “%Inh” value was determined as 100%.

Turning to `CCN1CCN(CCCC(=O)Nc2n[nH]c3nc(-c4ccc(O)cc4)c(Br)cc23)CC1` [SB-731579], the “%Inh” value worked out at 57%.

Turning to `COC(=O)c1cccc(NC(=O)NC2CCN(c3ccnc(Nc4cc(OC)c(OC)c(OC)c4)n3)C2)c1` (centres unmarked) [GSK1379767], the “%Inh” value is 2%.

For `Cn1cc(-c2cccc3c(N)c(C(N)=O)nnc23)cn1`, the “%Inh” value was found to be 2%.

As for `Cn1ccc2ncnc(Oc3ccc(NC(=O)Nc4cccc(C(F)(F)F)c4)c(F)c3)c21`, the “%Inh” value is 0%.

Regarding `COc1cc(Nc2nccc(N3CCC(NC(=O)c4cccc(C#N)c4)C3)n2)cc(OC)c1OC` (centres unmarked) [GSK1379751], the “%Inh” value is recorded as 0%.

As for `c1ccc(Oc2ccc(Nc3ccnc4ccc(-c5ccccn5)cc34)cc2)cc1` [GW407034], the “%Inh” value was found to be 0%.

As for `C[C@@H](Oc1cc(-n2cnc3cc(-c4cnn(C)c4)ccc32)sc1C(N)=O)c1ccccc1Cl` [GSK580432], the “%Inh” value is 70%.

As for `FC(F)(F)c1cc(Br)cc(Nc2nccc(-c3cnn4ncccc34)n2)c1` [GW810578], the “%Inh” value was determined as 0%.

Turning to `COc1cccc(CNC(=O)NC2CCN(c3ccnc(Nc4cc(OC)c(OC)c(OC)c4)n3)C2)c1` (centres unmarked) [GSK1379765], the “%Inh” value is reported as 27%.

Take `Cc1n[nH]c2cc(Nc3ccnc(Nc4cccc(CN5CCOCC5)c4)n3)ccc12` [GW682569]: the “%Inh” value was 26%.

On to `O=C(NCC1CC1)c1ccc(-c2cc(C(=O)NC3CC3)ccc2F)cc1` [GW810445], for which the “%Inh” value came out at 0%.

As for `Cc1nnc(-c2ccc3occ(-c4ccc(S(C)=O)cc4)c3n2)o1` (centres unmarked), the “%Inh” value turned out to be 0%.

For `COC(=O)c1cccc(NC(=O)NC2CCN(c3ccnc(NCc4ccc(F)cc4)n3)CC2)c1` [GSK1379860], the “%Inh” value stood at 0%.

Turning to `Cc1cccc2c(-c3ccncc3)c(-c3ccc(F)cc3)nn12.Cl` [GW461487], the “%Inh” value is reported as 46%.

As to `O=C(Nc1n[nH]c2cc(-c3ccco3)ccc12)C1CC1` [SB-737447], the “%Inh” value is listed as 15%.

Take `CN(c1ccccc1CNc1nc(Nc2ccc3c(c2)CC(=O)N3)ncc1C(F)(F)F)S(C)(=O)=O`: the “%Inh” value came out at 70%.

`CC(=O)Nc1nc2cnc(Nc3cc(NC(=O)c4cccc(CC(C)(C)C#N)c4)ccc3C)nc2s1`: the “%Inh” value was found to be 0%.

On to `COc1ccc(Nc2nccc(N3CCC(NC(=O)c4cccc(C#N)c4)C3)n2)cc1` (centres unmarked) [GSK1379730], for which the “%Inh” value was 0%.

For `CS(=O)c1ccc(-c2coc3ccc(-c4n[nH]c(=O)o4)cc23)cc1` (centres unmarked), the “%Inh” value came out at 0%.

Turning to `CS(=O)(=O)Nc1ccc(-c2ccnc3[nH]ccc23)cc1` [GSK993273], the “%Inh” value is recorded as 5%.

As for `Cn1ccc2ncnc(Oc3ccc(NC(=O)Nc4cnn(C(C)(C)C)c4)c(Cl)c3)c21`, the “%Inh” value is 0%.

As for `Cl.c1ccc(Oc2ccc(Nc3ccnc4cc(-c5ccc(CN6CCNCC6)o5)ccc34)cc2)nc1` [GW567142], the “%Inh” value stood at 31%.

Turning to `CSc1nccc(-c2c(-c3ccc(F)cc3)ncn2CCCN2CCOCC2)n1.Cl` [SB-217146], the “%Inh” value worked out at 0%.

`C[C@@H](Oc1cc(-n2cnc3ccc(-c4ccncc4)cc32)sc1C(N)=O)c1ccccc1Cl` [GSK483724]: the “%Inh” value is listed as 21%.

With `Nc1nccc(-c2ccc3c(N)n[nH]c3c2)n1` [GSK1034945], the “%Inh” value worked out at 0%.

Take `CC(C(=O)NC1CCN(c2ccnc(Nc3ccc(F)cc3)n2)C1)c1ccc(Cl)cc1` (centres unmarked) [GSK1379713]: the “%Inh” value is recorded as 0%.

As to `C[C@@H]1CCN(C(=O)N2CCCC2)C[C@@H]1N(C)c1ncnc2[nH]ccc12`, the “%Inh” value is on record as 23%.

In the case of `NC(=O)c1ccc(-c2cc3ncnc(SCC(=O)O)c3s2)cc1`, the “%Inh” value stood at 0%.

A further assay has as its system T2, MST3.
T2 construct: gene STK24
The note with it: concentration: 1 μM,replicates: in singlicate; n = 1.
As for `C[C@@H](Oc1cc(-n2cnc3cc(-c4ccncc4)ccc32)sc1C(N)=O)c1ccccc1Cl` [GSK479719], the “%Inh” value worked out at 0%.

Consider `COc1cc2c(Nc3ccc(NC(=O)c4ccccc4)cc3)ncnc2cc1OCCCN1CCOCC1` [GSK301329], for which the “%Inh” value turned out to be 0%.

For `Cc1cccc(-c2nc(Nc3ccncc3)c3sccc3n2)n1` [GW869641], the “%Inh” value was determined as 5%.

For `Cl.Cl.NC[C@H](CC1CCCCC1)NC(=O)c1ccc(-c2ccnc3[nH]ccc23)s1` [GSK1581428], the “%Inh” value came out at 9%.

Turning to `Cc1ccc(Nc2ccnc(Nc3ccc4c(c3)CS(=O)(=O)C4)n2)cc1O.Cl` [GW579362], the “%Inh” value is 29%.

On to `CCOC(=O)N1CCC(n2cnc(-c3ccc(F)cc3)c2-c2ccnc(N)n2)CC1` [SB-219952], for which the “%Inh” value is 44%.

In the case of `CS(=O)(=O)c1cccc(CNc2nc(Nc3ccc4c(c3)[C@@H]3C[C@@H]4CNC3=O)ncc2C(F)(F)F)c1`, the “%Inh” value is 15%.

Take `O=C(Nc1ccc(Oc2ccc3nc(NC(=O)C4CC4)cn3n2)c(F)c1)c1cccn(-c2ccccc2)c1=O`: the “%Inh” value turned out to be 0%.

For `Cc1ccc(C(=O)Nc2ccc(Oc3ccc4nc(NC(=O)C5CC5)cn4c3)c(F)c2)c(=O)n1-c1ccccc1`, the “%Inh” value came to 5%.

`CCN1CCN(CCCC(=O)Nc2n[nH]c3nc(-c4ccc(O)cc4)c(Br)cc23)CC1` [SB-731579]: the “%Inh” value is 0%.

For the molecule `COC(=O)c1cccc(NC(=O)NC2CCN(c3ccnc(Nc4cc(OC)c(OC)c(OC)c4)n3)C2)c1` (centres unmarked) [GSK1379767], the “%Inh” value came out at 0%.

With `Cn1cc(-c2cccc3c(N)c(C(N)=O)nnc23)cn1`, the “%Inh” value was found to be 51%.

In the case of `Cn1ccc2ncnc(Oc3ccc(NC(=O)Nc4cccc(C(F)(F)F)c4)c(F)c3)c21`, the “%Inh” value was 0%.

As for `COc1cc(Nc2nccc(N3CCC(NC(=O)c4cccc(C#N)c4)C3)n2)cc(OC)c1OC` (centres unmarked) [GSK1379751], the “%Inh” value was determined as 0%.

Turning to `c1ccc(Oc2ccc(Nc3ccnc4ccc(-c5ccccn5)cc34)cc2)cc1` [GW407034], the “%Inh” value was found to be 4%.

`C[C@@H](Oc1cc(-n2cnc3cc(-c4cnn(C)c4)ccc32)sc1C(N)=O)c1ccccc1Cl` [GSK580432]: the “%Inh” value is recorded as 0%.

Take `FC(F)(F)c1cc(Br)cc(Nc2nccc(-c3cnn4ncccc34)n2)c1` [GW810578]: the “%Inh” value came to 0%.

As to `COc1cccc(CNC(=O)NC2CCN(c3ccnc(Nc4cc(OC)c(OC)c(OC)c4)n3)C2)c1` (centres unmarked) [GSK1379765], the “%Inh” value was 0%.

On to `Cc1n[nH]c2cc(Nc3ccnc(Nc4cccc(CN5CCOCC5)c4)n3)ccc12` [GW682569], for which the “%Inh” value was determined as 14%.

For the molecule `O=C(NCC1CC1)c1ccc(-c2cc(C(=O)NC3CC3)ccc2F)cc1` [GW810445], the “%Inh” value stood at 0%.

Take `Cc1nnc(-c2ccc3occ(-c4ccc(S(C)=O)cc4)c3n2)o1` (centres unmarked): the “%Inh” value is given as 0%.

In the case of `COC(=O)c1cccc(NC(=O)NC2CCN(c3ccnc(NCc4ccc(F)cc4)n3)CC2)c1` [GSK1379860], the “%Inh” value is reported as 0%.

Regarding `Cc1cccc2c(-c3ccncc3)c(-c3ccc(F)cc3)nn12.Cl` [GW461487], the “%Inh” value is recorded as 16%.

Turning to `O=C(Nc1n[nH]c2cc(-c3ccco3)ccc12)C1CC1` [SB-737447], the “%Inh” value came out at 17%.

With `CN(c1ccccc1CNc1nc(Nc2ccc3c(c2)CC(=O)N3)ncc1C(F)(F)F)S(C)(=O)=O`, the “%Inh” value was 30%.

As to `CC(=O)Nc1nc2cnc(Nc3cc(NC(=O)c4cccc(CC(C)(C)C#N)c4)ccc3C)nc2s1`, the “%Inh” value is 0%.

For the molecule `COc1ccc(Nc2nccc(N3CCC(NC(=O)c4cccc(C#N)c4)C3)n2)cc1` (centres unmarked) [GSK1379730], the “%Inh” value worked out at 0%.

`CS(=O)c1ccc(-c2coc3ccc(-c4n[nH]c(=O)o4)cc23)cc1` (centres unmarked): the “%Inh” value came to 24%.

For the molecule `CS(=O)(=O)Nc1ccc(-c2ccnc3[nH]ccc23)cc1` [GSK993273], the “%Inh” value was 20%.

Consider `Cn1ccc2ncnc(Oc3ccc(NC(=O)Nc4cnn(C(C)(C)C)c4)c(Cl)c3)c21`, for which the “%Inh” value is reported as 4%.

On to `Cl.c1ccc(Oc2ccc(Nc3ccnc4cc(-c5ccc(CN6CCNCC6)o5)ccc34)cc2)nc1` [GW567142], for which the “%Inh” value came out at 8%.

With `CSc1nccc(-c2c(-c3ccc(F)cc3)ncn2CCCN2CCOCC2)n1.Cl` [SB-217146], the “%Inh” value was 6%.

Turning to `C[C@@H](Oc1cc(-n2cnc3ccc(-c4ccncc4)cc32)sc1C(N)=O)c1ccccc1Cl` [GSK483724], the “%Inh” value was 0%.

With `Nc1nccc(-c2ccc3c(N)n[nH]c3c2)n1` [GSK1034945], the “%Inh” value was 0%.

Take `CC(C(=O)NC1CCN(c2ccnc(Nc3ccc(F)cc3)n2)C1)c1ccc(Cl)cc1` (centres unmarked) [GSK1379713]: the “%Inh” value is given as 0%.

Regarding `C[C@@H]1CCN(C(=O)N2CCCC2)C[C@@H]1N(C)c1ncnc2[nH]ccc12`, the “%Inh” value is reported as 25%.

Regarding `NC(=O)c1ccc(-c2cc3ncnc(SCC(=O)O)c3s2)cc1`, the “%Inh” value came out at 0%.
